Rab9 prom act = activators of Rab9 promoter | Huh7 Rab9 promoter-luciferase reporter, luminescence, 24 h | 2.8% of 320,000 active | AID 485297 | Potency, µM (doses to about 9.22 µM), for the others: top-dose activation, negative = inhibition, hits mostly activators; note: % of control where 0% means no effect; nearly all actives have a fitted effect of over 60% in size
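Using Huh7 cells stably transfected with Rab9 promoter–luciferase, compounds were incubated 24 h at 37 °C, 5% CO2; luciferase luminescence was read 10 min after reagent addition.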
ELG1 genotoxic = induces genotoxicity in HEK293T cells with luciferase-tagged ELG1 | AID 504466 | Potency, µM (highest dose often 46 µM), without a hit: at the top dose activity change, positive = activation, hits mostly activators | HEK293T ELG1-luciferase reporter, luminescence, 16 h | 1.3% of 330,000 active; note: % of control where 0% means no effect; nearly all actives have a fitted effect of over 60% in size
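16 hr compound incubation (37 °C, 5% CO2) of HEK293T cells carrying luciferase-tagged ELG1; luciferase then measured by ONE-Glo luminescence after 30 min at RT.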
ELG1 DNA repair = blocks ELG1-dependent DNA repair in HEK293T cells; HEK293T ELG1-luciferase reporter, luminescence, 16 h; DNA damage induced by 5-fluorouridine; Potency, µM (doses to about 46.1 µM), for the others: top-dose activity change, negative = inhibition, hits mostly inhibitors; 2.3% of 330,000 active; AID 504467; note: % is set by controls: 0 for no effect and ±100 for the full control effect; nearly all actives have a fitted effect of over 55% in size
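Overnight (16 hr) co-exposure of 2,000 cells/well to 5-fluorouridine and compound at 37 °C preceded detection. Luciferase was quantified via ONE-Glo luminescence; loss of signal denotes inhibition.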
NPC1 prom act = activators of NPC1 promoter; Huh7 NPC1 promoter luciferase reporter, 24 h; Potency, µM (series often up to 9.22 µM), without a hit: at the highest dose activation, hits mostly activators; 2.4% of 320,000 active; note: % of control where 0% means no effect; nearly all actives have a fitted effect of over 60% in size
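Quantitative HTS used a cell-based reporter: Huh7 cells stably bearing the NPC1 promoter upstream of luciferase were treated with compounds for 24 h, and promoter activation was read as luminescence.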
FLuc modulator = inhibits or activates purified firefly luciferase, miR-21 counter-screen. P08659. purified FLuc, Km substrates, luminescence inhibition. Potency, µM (top dose mostly 57.5 µM), for inactives: at the top dose activity change, negative = inhibition, most hits filed as inhibitors. 6.9% of 360,000 active. AID 588342;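 note: plate controls were vehicle for no effect and reference inhibitor for full effect; nearly all actives have a fitted effect of over 55% in size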
Target sequence (P08659 whole entry, looked up): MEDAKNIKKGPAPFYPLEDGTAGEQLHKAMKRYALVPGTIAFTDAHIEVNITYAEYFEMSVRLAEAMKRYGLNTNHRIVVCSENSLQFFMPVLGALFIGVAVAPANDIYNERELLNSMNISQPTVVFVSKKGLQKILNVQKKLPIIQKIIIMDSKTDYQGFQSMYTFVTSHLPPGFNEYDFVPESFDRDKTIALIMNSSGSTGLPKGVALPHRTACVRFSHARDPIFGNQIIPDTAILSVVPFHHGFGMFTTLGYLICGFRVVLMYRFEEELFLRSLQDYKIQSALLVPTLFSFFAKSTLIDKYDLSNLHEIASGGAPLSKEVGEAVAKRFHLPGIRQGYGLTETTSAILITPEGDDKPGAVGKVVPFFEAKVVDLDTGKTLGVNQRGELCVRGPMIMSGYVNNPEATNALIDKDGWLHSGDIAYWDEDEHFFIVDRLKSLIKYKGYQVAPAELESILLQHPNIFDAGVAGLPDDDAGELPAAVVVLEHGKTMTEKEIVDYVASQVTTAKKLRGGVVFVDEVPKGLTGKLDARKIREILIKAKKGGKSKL
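Purified P. pyralis luciferase (10nM final) with 10uM D-luciferin and 10uM ATP (Km levels) in 50mM Tris acetate pH 7.5, 10mM Mg acetate, 0.01% Tween-20, 0.05% BSA; qHTS 6-point titration, ~60 µM downward; luminescence read.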
SMN2 splice up = SMN2 splice variant enhancement | HEK293 SMN2-luciferase splicing reporter, luminescence, 30-36 h | Potency, µM (top dose mostly 46.1 µM), for inactives: top-dose activity change, positive = activation, hits mostly activators | 2.8% of 210,000 active; note: % of control where 0% means no effect; nearly all actives have a fitted effect of over 55% in size
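HEK293 cells carry an SMN2 […]–luciferase reporter in which exon 7 inclusion puts luciferase in frame. Cells were plated 10-12 h before compound addition, then incubated 30-36 h at 37C. ONE-Glo luminescence was read; sodium butyrate at 4.5 mM final served as control.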
Starred values were filed as active, the others as inactive; ? = inconclusive; · = no result given; [ ] = dose if it differs, or a comment. An excerpt weighted towards active compounds, which were near 9.2% of everything screened. Calls come from the whole dose curve; as a rule, active = well fitted curve in the direction sought with a large enough effect; inconclusive = small, poorly fitted or top-dose-only effect, or another doubt; inactive = no such curve, though single readings can be large; an effect the other way counts as inactive or inconclusive. Potency is the fitted concentration of half-maximal effect.

SMILES	Rab9 prom act	ELG1 genotoxic	ELG1 DNA repair	NPC1 prom act	FLuc modulator	SMN2 splice up
CNc1ccnc(-c2c(C)noc2C)n1	·	·	·	·	·	1%
CCCC(=O)c1ccc(N2CCCC2)c(F)c1	?	?	?	28%	15µM*	20%
CCOCC(=O)Nc1ccc(-c2cn3cccnc3n2)cc1	3%	4%	30%	-1%	?	13%
Cc1ccccc1-c1ccc(C(=O)Nc2cccc(F)c2)o1	15%	?	?	6%	9.5µM*	13%
CC1=NN(c2ccccc2)C(=O)/C1=C\N1CC(C)OC(C)C1 (centres undefined)	-6%	3%	-2%	1%	?	14%
COc1ccc([C@]23Cc4ccccc4C(O2)C2=C(CC4(CCCCC4)OC2=O)O3)cc1	10%[1.84 µM]	·	·	-1%[1.84 µM]	?	·
COc1ccccc1NC(=O)c1ccc[n+]([O-])c1	-5%	5%	20%	-6%	-2%	·
O=C(Nc1ccccc1)Nc1cccc2nsnc12	3.2µM*	?	?	4.5µM*	7.6µM*	11µM*
COc1ccc(/C=C2\Oc3cc(OCC(=O)N4CCC[C@H]4C(=O)O)ccc3C2=O)c(OC)c1	-2%	-2%	26%	0%	12µM*	·
Cc1sc2ncn(/N=C/c3ccco3)c(=O)c2c1C	?	?	29%	27%	11µM*	·
Cc1csc(NC(=O)c2ccc(Br)s2)n1	2%	?	?	21%	4.8µM*	·
CC(C)(C)c1ccc(C(=O)Nc2cccc3ncccc23)cc1	5%	-4%	-17%	-2%	13µM*	·
O=C(N/N=C/c1cc([N+](=O)[O-])cc(Br)c1O)C12CC3CCC(CC(C3)C1)C2	-6%	-9%	23µM*	-1%	-2%	·
O=C(Nc1ccc(Cl)cn1)C1CCCN(c2ncnc3c2nc2n3CCCCC2)C1 (centres undefined)	-7%	-7%	?	-4%	7%	·
Cc1cc2oc(=O)cc(CN(C)Cc3cccc(F)c3)c2cc1Cl	-4%[1.84 µM]	3%	2%	1%	-6%	·
CC1CCc2c(sc(NC(=O)CN3CCN(C(=O)c4ccco4)CC3)c2C#N)C1 (centres undefined)	-1%	-3%	16µM*	1%	?	-27%
Cc1c(C)c2ccc(OCc3ccc(C(=O)O)o3)c(C)c2oc1=O	-4%	?	?	-5%	11µM*	68%
COC(=O)C1=C(C)NC(C)=C(C(=O)OCC2CCCO2)C1c1ccc(Cl)c([N+](=O)[O-])c1 (centres undefined)	-7%	-20%	10µM*	-1%	3%	·
COc1cccc(OCc2nc3ccccc3n2Cc2ccccc2C)c1	·	·	·	·	?	-27%
CCN(CC)CCN(Cc1cc2ccc(C)cc2[nH]c1=O)C(=O)Nc1ccc(Cl)cc1	30%	12%	?	17%	?	·
Cc1c(CCC(=O)N[C@@H](CCCNC(N)=O)C(=O)O)c(=O)oc2cc3oc4c(c3cc12)CCCC4	9%	7%	?	3%	15µM*	·
Cc1ccc(Cn2c(O)c(N=NC(=S)Nc3ccccc3F)c3ccccc32)cc1	-2%	-7%	5.2µM*	-2%	-1%	·
CC1(C)Cc2ccccc2C(/C(C#N)=N/O)=N1	-5%	-12%	-24%	1%	?	9%
COc1ccc(CCNC2=C(Cl)C(=O)N(CCc3ccc(OC)c(OC)c3)C2=O)cc1OC	2%	-10%	13µM*	-1%	-1%	-52%
CC(=O)Nc1ccc(-c2csc(NCc3ccco3)n2)cc1	2µM*	?	?	2.5µM*	7.6µM*	13µM*
SMILES	Rab9 prom act	ELG1 genotoxic	ELG1 DNA repair	NPC1 prom act	FLuc modulator	SMN2 splice up
O=C(Cn1nnc(-c2ccccc2F)n1)N1CCCCC1	2.5µM*	?	?	3.2µM*	?	·
COc1cccc(CNC(=O)CSc2ccc(-c3cccs3)nn2)c1	3%	-5%	8%	-2%	-3%	-8%
COc1ccc(-c2nc3sc(CCNC(=O)C(=O)Nc4ccc(C)c(C)c4)c(C)n3n2)cc1	·	·	·	·	-5%	·
COCCCNC(=O)Cc1c(C)c2c(cc(C)c3c(C(C)(C)C)coc32)oc1=O	-20%	-4%	0%	-11%	11µM*	·
O=C(OCC(=O)c1cccs1)c1ccccc1	11%	?	?	21%	0.95µM*	-6%
O=C(Nc1ccc(Cl)cn1)c1cccc(F)c1	?	?	?	?	11µM*	16µM*
O=C(Oc1ccccc1C(=O)Nc1ccccc1)c1ccc(Br)c([N+](=O)[O-])c1	15%	13%	?	1%	15µM*	-6%
Cc1sc2ncnc(N3CCC(C(=O)Nc4sc5c(c4C(N)=O)CCC(C)C5)CC3)c2c1C (centres undefined)	-6%	-1%	?	-9%	0%	·
O=[N+]([O-])c1cc(-c2nc(-c3ccncc3)no2)cc([N+](=O)[O-])c1	26%	-4%	-3%	17%	3%	·
O=C(NC(=O)c1ccccc1O)c1ccc2c(c1)CCO2	?	?	?	1.4µM*	1.2µM*	·
COc1ccc(-c2csc(N=C(N)N)n2)cc1	?	?	?	?	15µM*	29%
CC(=O)NS(=O)(=O)c1ccc(NC(=O)CSc2ccc(C)cc2)cc1	1%	0%	4%	0%	-9%	9%
CN(C)CCSc1nnc2[nH]c3ccccc3c2n1	1%	-2%	10%	1%	-2%	-3%
COc1ccccc1-c1c(-c2ccc(O)cc2O)n[nH]c1C(F)(F)F	-26%	-9%	5.8µM*	-18%	2%	·
Cc1ccc(C(=O)c2cc3ccccc3o2)cc1[N+](=O)[O-]	2.8µM*	?	1%	?	7.6µM*	-4%
C=CCNC(=S)Nc1ccccc1-c1nnc2n1CCCCC2	-3%	1%	15%	2%	2%	·
CC(=O)Nc1ccc(N=Nc2ccccc2)cc1	2.8µM*	10µM*	?	2.8µM*	6µM*	10µM*
Cc1nc2ccc([N+](=O)[O-])cc2[nH]1	-2%	-2%	-8%	-2%	-2%	0%
CC(=O)NCCc1nc2cc(NC(=O)Nc3ccccc3)ccc2n1C	4µM*	?	?	2.2µM*	6.7µM*	·
COc1ccc(C(=O)N[C@H]2CCCCNC2=O)cc1OC1CCN(C(C)C)CC1	2%	1%	-1%	4%	0%	·
CCOc1ccccc1Nc1ccc2cc(S(=O)(=O)N3CCCCC3)ccc2n1	·	·	·	·	-2%	·
